Experimental data reported in the supplement of paper PMC11732987, “Enantioselective OTUD7B fragment discovery through chemoproteomics screening and high-throughput optimisation” (Communications Chemistry, 2025).

Columns and labels:
Experiment in all cases: log2 ratio of Biotin-Ahx-Ub-VS probe labelling (fragment/DMSO); higher = less target engagement (more negative = stronger competition), active = hit call of the paper (q ≤ 0.05, log2 ratio ≤ -1)
Conditions in all cases: compound concentration: 200 uM; treatment time: 3 h
USP42 = biological target: T1, USP42 (UniProt Q9H9J4)
T1 sequence (whole entry): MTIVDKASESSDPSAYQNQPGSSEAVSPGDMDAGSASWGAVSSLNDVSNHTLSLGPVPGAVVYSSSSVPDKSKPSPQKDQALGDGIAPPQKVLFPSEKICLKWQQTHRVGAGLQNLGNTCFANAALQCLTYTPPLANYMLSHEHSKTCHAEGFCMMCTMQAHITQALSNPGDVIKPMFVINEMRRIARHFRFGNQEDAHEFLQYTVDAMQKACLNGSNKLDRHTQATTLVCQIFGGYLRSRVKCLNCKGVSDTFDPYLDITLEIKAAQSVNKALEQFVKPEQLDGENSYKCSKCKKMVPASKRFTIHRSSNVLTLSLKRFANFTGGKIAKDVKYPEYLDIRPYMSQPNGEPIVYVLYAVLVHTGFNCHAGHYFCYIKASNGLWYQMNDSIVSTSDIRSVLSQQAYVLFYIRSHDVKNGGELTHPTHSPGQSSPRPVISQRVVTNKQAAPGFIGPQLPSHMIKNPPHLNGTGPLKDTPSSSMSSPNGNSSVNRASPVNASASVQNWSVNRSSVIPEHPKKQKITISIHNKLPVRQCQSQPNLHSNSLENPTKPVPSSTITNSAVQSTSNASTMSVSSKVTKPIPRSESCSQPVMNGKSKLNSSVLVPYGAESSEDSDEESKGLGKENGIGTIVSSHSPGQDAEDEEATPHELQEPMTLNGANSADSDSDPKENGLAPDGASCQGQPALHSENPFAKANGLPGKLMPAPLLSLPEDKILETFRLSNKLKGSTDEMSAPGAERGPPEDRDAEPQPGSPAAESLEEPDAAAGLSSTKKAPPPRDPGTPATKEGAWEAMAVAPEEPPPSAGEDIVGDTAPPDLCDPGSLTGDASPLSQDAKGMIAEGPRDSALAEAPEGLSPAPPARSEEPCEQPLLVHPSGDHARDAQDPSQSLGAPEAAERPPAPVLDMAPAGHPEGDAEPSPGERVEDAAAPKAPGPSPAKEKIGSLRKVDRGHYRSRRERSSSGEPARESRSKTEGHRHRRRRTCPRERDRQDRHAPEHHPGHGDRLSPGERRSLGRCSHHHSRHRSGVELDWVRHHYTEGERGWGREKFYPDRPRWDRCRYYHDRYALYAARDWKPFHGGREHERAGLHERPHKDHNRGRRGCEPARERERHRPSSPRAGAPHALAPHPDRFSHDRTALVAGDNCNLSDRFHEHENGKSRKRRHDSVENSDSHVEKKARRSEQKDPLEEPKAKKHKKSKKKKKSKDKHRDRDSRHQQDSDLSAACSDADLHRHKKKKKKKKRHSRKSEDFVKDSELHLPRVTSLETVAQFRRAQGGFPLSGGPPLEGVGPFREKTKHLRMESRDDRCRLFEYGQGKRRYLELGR
Procedure, shortened: (§1)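 HEK293T lysate (495 µg per sample, in Tris/CHAPS/IGEPAL buffer with protease inhibitors) was exposed in triplicate for 3 h to fragment at 200 µM or to vehicle, then to Biotin-Ahx-Ub-VS at 0.5 µM final for 1 h. Labelled DUBs were enriched on NeutrAvidin, digested with LysC and trypsin, and analysed by diaPASEF LC-MS/MS. Spectronaut label-free quantities were normalised to the global median, and values are average log2 ratios of fragment over vehicle from an unpaired t-test. Only proteins with ≥2 unique peptides were used.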

USP46 = USP46 (UniProt P62068)
USP46, sequence (P62068 whole entry): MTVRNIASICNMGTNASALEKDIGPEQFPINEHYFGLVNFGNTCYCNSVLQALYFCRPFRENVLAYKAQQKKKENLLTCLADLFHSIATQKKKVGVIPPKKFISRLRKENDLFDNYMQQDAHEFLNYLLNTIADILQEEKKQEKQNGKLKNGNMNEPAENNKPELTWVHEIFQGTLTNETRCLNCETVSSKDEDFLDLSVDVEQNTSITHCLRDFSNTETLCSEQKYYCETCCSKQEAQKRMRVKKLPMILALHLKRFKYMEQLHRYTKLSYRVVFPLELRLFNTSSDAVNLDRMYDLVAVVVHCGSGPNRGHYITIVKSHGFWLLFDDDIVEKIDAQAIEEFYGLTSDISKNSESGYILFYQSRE
Procedure, shortened: as §1

USP47 = biological target: T2, USP47 (UniProt Q96K76)
T2 sequence (whole entry): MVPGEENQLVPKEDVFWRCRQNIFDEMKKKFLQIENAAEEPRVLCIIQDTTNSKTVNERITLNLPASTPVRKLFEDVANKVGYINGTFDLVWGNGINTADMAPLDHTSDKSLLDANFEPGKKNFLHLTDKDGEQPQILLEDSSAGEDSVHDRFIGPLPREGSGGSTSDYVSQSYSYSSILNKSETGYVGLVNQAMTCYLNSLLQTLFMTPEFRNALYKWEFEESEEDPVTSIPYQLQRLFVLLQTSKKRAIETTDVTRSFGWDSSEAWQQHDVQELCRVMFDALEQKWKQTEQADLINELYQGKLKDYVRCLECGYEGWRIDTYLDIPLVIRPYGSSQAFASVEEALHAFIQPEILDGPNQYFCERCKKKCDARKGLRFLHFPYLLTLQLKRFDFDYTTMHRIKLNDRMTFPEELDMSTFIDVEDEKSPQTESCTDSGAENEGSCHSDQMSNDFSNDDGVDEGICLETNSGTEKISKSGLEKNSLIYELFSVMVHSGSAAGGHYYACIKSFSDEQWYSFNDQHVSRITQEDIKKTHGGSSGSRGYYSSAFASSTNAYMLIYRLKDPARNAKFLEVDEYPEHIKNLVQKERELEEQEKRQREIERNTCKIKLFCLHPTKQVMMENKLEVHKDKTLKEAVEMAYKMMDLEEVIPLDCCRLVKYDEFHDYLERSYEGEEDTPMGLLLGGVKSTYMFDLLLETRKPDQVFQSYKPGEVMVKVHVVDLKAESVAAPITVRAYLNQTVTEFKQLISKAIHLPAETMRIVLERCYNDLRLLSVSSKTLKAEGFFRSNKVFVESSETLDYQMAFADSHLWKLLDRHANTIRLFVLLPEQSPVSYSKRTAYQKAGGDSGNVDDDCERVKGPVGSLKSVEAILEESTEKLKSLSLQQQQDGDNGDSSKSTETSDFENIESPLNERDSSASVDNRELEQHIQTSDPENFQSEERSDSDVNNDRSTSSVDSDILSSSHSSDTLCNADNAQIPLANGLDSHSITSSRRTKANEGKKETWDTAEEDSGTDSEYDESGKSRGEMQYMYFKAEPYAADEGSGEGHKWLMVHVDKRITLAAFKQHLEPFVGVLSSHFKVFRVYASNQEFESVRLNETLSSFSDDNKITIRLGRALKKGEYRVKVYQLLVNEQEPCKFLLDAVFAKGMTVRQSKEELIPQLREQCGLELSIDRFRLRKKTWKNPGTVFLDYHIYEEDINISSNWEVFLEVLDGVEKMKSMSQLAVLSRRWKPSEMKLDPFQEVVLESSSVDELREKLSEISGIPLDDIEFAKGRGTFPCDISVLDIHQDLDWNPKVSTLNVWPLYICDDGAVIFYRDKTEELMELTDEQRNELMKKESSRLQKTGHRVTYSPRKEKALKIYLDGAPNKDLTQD
Procedure, shortened: as §1

USP48 = biological target: T3, USP48 (UniProt Q86UV5)
T3 sequence (whole entry): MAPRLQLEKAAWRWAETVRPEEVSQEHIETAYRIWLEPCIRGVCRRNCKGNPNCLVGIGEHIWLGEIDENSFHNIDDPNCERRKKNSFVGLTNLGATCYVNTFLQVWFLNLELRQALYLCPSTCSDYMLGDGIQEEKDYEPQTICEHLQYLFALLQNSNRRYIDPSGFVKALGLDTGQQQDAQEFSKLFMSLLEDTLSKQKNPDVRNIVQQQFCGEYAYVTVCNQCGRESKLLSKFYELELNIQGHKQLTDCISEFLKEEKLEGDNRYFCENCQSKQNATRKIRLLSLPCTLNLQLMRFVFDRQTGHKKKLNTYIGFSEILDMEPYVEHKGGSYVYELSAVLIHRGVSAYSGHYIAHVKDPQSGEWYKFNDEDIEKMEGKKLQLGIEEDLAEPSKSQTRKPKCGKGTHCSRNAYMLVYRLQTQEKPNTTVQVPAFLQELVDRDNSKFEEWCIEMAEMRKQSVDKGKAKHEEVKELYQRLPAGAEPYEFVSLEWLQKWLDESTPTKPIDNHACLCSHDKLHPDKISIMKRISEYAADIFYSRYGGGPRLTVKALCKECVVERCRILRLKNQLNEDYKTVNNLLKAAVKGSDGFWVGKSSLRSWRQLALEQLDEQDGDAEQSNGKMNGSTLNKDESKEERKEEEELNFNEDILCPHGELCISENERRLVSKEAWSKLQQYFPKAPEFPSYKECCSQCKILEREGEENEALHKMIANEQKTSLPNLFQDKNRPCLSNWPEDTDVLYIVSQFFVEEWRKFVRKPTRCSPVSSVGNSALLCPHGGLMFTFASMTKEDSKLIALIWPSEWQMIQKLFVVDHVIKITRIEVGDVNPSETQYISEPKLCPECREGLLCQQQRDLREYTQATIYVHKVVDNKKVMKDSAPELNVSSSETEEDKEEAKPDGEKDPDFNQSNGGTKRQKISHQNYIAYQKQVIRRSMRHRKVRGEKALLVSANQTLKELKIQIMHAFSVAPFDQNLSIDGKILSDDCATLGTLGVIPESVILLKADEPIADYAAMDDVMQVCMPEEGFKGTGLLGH
Procedure, shortened: as §1

USP5 = biological target: T4, USP5 (UniProt P45974)
T4 sequence (whole entry): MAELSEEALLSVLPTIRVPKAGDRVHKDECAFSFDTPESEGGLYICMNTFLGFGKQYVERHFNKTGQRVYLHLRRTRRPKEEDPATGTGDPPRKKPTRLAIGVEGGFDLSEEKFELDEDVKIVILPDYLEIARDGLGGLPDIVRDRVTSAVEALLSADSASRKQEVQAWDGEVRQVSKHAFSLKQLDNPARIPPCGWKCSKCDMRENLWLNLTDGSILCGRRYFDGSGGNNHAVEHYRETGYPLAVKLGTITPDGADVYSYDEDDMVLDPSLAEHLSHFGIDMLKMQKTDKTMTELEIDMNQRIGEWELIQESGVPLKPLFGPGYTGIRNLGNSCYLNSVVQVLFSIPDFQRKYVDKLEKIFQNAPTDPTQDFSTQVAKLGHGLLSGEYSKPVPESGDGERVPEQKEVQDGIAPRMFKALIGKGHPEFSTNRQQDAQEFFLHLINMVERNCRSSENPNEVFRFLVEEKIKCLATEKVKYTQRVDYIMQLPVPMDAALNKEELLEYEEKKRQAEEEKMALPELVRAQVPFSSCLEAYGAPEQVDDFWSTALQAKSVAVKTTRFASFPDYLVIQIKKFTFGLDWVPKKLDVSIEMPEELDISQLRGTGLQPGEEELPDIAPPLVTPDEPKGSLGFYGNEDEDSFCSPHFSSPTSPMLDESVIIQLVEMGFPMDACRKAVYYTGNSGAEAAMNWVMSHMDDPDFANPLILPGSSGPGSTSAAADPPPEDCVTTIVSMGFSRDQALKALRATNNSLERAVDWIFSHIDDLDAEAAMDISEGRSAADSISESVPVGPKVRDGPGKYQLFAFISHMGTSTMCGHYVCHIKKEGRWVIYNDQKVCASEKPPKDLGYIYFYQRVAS
Procedure, shortened: as §1

USP54 = USP54 (UniProt Q70EL1)
USP54, sequence (Q70EL1 whole entry): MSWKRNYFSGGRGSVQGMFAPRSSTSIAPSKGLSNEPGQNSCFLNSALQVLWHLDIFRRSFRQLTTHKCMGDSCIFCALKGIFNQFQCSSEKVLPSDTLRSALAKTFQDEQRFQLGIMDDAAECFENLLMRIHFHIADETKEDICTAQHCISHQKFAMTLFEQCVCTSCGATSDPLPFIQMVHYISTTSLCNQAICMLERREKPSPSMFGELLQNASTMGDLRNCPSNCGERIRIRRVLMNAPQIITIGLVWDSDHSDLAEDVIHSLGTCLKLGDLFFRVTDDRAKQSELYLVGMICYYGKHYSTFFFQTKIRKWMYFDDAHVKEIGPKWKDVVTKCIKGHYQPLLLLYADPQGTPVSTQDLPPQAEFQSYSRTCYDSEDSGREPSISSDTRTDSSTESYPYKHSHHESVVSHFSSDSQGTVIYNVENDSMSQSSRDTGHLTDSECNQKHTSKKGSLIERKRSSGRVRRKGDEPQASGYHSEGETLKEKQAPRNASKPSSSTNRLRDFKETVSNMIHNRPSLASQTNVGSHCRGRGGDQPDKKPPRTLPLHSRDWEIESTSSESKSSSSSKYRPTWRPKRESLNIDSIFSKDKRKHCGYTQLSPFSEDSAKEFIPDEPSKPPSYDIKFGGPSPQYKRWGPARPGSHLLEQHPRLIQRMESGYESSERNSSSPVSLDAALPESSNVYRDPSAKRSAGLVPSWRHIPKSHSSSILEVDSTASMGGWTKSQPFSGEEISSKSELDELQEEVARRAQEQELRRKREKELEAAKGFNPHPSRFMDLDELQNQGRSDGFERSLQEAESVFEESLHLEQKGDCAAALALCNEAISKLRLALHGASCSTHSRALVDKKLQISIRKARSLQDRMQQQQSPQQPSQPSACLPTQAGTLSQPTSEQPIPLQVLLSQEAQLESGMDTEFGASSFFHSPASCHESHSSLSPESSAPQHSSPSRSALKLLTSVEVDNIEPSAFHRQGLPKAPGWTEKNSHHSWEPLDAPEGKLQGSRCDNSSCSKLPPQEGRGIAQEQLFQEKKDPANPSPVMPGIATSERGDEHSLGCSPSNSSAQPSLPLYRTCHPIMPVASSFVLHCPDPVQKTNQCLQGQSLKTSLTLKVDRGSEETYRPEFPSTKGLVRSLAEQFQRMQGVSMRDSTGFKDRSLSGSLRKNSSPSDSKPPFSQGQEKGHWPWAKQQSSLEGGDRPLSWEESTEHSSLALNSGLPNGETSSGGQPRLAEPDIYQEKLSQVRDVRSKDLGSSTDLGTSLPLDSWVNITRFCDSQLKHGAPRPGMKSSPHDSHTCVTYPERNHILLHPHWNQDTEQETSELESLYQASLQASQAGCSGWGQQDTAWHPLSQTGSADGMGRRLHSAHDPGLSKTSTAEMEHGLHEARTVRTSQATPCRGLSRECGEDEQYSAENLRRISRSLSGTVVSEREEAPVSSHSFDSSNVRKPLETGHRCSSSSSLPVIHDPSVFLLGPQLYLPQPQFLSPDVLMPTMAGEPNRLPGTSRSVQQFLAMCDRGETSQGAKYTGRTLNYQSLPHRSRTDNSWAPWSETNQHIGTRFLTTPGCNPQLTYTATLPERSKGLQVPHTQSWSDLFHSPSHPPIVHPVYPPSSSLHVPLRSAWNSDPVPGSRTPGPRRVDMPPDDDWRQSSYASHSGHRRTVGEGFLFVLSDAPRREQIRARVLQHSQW
Procedure, shortened: as §1

USP7 = USP7 (UniProt Q93009)
Procedure, shortened: as §1

USP8 = biological target: T5, USP8 (UniProt P40818)
T5 sequence (whole entry): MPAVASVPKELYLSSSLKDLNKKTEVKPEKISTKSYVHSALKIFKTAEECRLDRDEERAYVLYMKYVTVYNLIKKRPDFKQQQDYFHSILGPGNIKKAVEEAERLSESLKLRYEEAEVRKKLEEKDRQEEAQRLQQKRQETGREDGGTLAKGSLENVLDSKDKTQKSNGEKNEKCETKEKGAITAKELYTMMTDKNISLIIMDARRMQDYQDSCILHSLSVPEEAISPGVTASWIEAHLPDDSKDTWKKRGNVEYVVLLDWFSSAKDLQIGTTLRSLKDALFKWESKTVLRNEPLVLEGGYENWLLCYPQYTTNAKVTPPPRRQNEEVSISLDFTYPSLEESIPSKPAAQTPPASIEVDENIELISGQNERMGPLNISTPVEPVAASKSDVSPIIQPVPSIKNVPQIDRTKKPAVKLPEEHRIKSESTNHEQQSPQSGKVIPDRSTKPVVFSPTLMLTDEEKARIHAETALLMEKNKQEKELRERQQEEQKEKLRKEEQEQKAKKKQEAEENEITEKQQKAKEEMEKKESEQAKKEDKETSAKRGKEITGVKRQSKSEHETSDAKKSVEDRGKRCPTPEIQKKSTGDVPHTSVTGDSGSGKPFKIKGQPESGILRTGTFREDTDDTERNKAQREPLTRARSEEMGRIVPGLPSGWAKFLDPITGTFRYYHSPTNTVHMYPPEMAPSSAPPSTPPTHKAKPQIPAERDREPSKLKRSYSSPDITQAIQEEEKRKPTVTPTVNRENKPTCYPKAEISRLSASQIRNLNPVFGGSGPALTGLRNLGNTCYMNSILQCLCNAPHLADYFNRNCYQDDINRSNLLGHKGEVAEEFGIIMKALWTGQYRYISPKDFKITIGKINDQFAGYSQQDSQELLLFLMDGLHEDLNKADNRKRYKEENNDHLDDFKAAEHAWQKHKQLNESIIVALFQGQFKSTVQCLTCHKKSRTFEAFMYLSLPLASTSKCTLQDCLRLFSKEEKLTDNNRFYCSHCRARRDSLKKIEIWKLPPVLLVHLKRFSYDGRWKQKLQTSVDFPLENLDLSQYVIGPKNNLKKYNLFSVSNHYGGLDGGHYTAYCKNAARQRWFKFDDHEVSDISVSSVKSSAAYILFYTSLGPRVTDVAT
Procedure, shortened: as §1

USP9X = USP9X (UniProt Q93008)
USP9X, sequence (Q93008 whole entry): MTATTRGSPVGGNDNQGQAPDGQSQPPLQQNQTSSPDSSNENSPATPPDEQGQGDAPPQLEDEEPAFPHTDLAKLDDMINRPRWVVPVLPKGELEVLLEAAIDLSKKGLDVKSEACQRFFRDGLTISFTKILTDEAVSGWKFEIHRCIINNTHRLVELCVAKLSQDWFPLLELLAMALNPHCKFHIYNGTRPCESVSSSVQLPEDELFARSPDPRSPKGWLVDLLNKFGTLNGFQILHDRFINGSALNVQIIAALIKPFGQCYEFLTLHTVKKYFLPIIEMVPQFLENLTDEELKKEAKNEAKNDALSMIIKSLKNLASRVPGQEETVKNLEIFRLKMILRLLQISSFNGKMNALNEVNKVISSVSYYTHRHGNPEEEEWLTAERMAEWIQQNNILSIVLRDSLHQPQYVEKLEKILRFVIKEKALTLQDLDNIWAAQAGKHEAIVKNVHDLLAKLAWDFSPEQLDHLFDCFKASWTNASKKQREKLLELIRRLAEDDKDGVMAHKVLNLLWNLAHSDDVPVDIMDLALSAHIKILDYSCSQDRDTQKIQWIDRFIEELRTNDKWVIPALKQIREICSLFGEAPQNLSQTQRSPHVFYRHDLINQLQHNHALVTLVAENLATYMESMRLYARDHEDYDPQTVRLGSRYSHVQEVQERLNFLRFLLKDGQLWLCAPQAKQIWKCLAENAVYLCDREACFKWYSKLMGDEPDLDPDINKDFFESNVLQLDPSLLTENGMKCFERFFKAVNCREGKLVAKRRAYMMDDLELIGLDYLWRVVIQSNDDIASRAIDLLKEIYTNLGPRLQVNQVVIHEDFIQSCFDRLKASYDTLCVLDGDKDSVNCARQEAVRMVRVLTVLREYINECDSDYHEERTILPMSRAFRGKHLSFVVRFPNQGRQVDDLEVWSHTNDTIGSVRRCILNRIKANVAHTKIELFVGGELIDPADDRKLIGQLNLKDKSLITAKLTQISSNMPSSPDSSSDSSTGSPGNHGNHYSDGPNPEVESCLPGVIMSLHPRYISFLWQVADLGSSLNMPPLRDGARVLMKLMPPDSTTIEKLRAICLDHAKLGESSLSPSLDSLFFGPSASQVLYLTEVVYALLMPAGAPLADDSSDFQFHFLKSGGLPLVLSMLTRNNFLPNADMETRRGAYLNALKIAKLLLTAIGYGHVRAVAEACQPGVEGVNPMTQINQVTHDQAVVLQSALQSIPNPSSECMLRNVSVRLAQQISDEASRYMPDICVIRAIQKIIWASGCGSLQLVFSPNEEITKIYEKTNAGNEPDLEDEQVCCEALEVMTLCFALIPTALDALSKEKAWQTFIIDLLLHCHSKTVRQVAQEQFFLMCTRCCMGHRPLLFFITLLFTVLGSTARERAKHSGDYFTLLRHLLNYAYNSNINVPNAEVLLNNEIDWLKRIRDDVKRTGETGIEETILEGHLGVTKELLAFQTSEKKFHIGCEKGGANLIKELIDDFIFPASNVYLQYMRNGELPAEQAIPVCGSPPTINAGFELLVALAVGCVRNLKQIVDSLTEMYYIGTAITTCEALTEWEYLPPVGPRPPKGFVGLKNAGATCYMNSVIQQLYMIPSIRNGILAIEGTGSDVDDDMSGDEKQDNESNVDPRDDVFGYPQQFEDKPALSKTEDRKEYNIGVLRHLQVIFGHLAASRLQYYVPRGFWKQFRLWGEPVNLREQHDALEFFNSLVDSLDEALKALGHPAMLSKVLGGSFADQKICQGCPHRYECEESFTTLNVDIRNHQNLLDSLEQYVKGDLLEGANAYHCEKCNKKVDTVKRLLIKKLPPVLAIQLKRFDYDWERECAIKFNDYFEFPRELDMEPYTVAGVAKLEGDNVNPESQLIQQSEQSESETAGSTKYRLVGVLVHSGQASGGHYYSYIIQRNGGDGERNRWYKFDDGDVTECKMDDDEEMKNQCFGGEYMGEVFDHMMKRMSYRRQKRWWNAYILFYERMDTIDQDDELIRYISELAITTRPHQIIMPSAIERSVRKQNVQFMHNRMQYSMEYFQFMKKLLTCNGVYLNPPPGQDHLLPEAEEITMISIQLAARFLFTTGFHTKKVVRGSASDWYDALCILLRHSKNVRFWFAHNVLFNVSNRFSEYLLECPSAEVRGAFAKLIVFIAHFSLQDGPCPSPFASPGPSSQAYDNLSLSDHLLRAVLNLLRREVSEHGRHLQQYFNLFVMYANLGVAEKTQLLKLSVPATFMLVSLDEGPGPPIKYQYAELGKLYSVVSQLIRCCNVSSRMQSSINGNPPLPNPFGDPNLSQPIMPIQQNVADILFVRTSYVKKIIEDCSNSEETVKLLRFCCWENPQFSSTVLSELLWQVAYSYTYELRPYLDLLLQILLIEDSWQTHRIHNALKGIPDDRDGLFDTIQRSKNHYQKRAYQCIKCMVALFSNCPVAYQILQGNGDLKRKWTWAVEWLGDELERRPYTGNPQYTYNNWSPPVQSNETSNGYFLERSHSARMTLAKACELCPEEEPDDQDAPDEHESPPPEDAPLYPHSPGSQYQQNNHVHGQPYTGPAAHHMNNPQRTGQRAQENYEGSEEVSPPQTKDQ
Procedure, shortened: as §1

UniProt O00487 = biological target: UniProt O00487
UniProt O00487, sequence (O00487 whole entry): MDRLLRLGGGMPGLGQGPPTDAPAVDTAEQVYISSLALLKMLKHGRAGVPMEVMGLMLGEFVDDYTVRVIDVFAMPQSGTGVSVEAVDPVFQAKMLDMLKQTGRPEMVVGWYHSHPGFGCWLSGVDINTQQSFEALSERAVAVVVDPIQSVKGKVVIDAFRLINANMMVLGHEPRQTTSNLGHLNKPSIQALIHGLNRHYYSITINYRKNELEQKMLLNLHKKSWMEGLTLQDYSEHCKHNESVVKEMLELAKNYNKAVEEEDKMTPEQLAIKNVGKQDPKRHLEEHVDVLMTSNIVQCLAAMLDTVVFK
Procedure, shortened: as §1

Measured: log2 ratio of Biotin-Ahx-Ub-VS probe labelling

CC(NC(=O)CCl)c1cc2n(n1)CCCC2.Cl (stereo not given)
inactive: USP42 0.487 | USP46 -0.0285 | USP47 0.43 | USP48 -0.017 | USP5 -0.437 | USP54 0.53 | USP7 -0.279 | USP8 0.0604 | USP9X -0.0806 | UniProt O00487 -0.00796
